esBAF inh: inhibitors of esBAF chromatin remodeling in mouse ES cells; Bmi1-luciferase knock-in reporter, 24 h; 100% = twice the neutral-well signal; reporter increase, % at 12.5 µM; actives 2% (n = 350,000); in the data active = activation above about 40%; inconclusive = no clear call, values can overlap the other calls;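 note: a rise in the Bmi1 reporter signal indicates esBAF inhibition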
MITF TRPM1 HTS: MITF TRPM1 promoter activation in melanoma cells; SK-MEL-5 TRPM1-promoter luciferase, 24 h; % of positive control, neutral wells = 0; activation, % at 12.5 µM; actives 0.75% (n = 300,000); AID 588334;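 active = mean activation of at least 80% with every replicate also reaching 80%; inconclusive = mean reaches 80% but some replicate falls short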
C2C12 statin: protects C2C12 myotubes from simvastatin toxicity; ATP luminescence, 48 h; scaled: DMSO 0, geranylgeraniol control 100; rescue of ATP level, % at 7.49 µM; actives 0.78% (n = 330,000);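 active = mean ATP rescue above about 67%, or every replicate alone reaching that limit, limit read from the data, passing the limit was not always enough; inconclusive = no clear call, values can overlap the other calls; inactive = mean under the limit and some replicate under it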;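 note: myotubes were challenged with 10 µM simvastatin during compound exposure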
Wnt bcat act: activates Wnt/beta-catenin signaling in a reporter cell assay | actives 1.2% (n = 300,000) | activator, plate reader | activation, % at 9.35 µM; in the data active = activation above about 30%, passing the limit was not always enough; inconclusive = no clear call, values can overlap the other calls
GAA850 FXN act: activators of GAA850 frataxin (FXN) promoter; HEK293 lucGAA850 FXN promoter luciferase reporter, 24 h; percent of 10 µM SAHA response; activation, % at 6 µM; actives 0.56% (n = 360,000);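 active = activation above the average of all compounds screened plus 3 SD, cutoff fixed separately per campaign, cut at about 7.5% in these data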
A number is an active result; i = inactive; ? = inconclusive; nt = no result given; ! = a repeat was not active. Rows were chosen to be rich in hits. Some 3.3% of all compounds tested hit in one or more screens of this group.

SMILES	esBAF inh	MITF TRPM1 HTS	C2C12 statin	Wnt bcat act	GAA850 FXN act
COc1ccccc1NC(=O)c1ccc(-c2ccccc2[N+](=O)[O-])o1	nt	94	nt	i	i
c1coc(CN2CNc3nc4ccccc4n3C2)c1	nt	nt	nt	i	i
O=C(Nc1ncn[nH]1)c1ccccc1O	i	i	i	i	i
CCCn1c(=N)n(CC(=O)c2cccs2)c2ccccc21	i	i	i	i	i
CCCC(=O)Nc1ccc2c(c1)OC[C@@H](C)N(Cc1cncnc1)C[C@@H](C)[C@@H](OC)CN(C)C2=O	i	nt	i	nt	nt
CCOC(=O)c1sc(S(C)(=O)=O)c2c1CCc1conc1-2	nt	nt	nt	55	i
Cc1noc(C)c1NC(=O)N(C)C[C@@H]1Oc2ccc(N(C)C)cc2CC(=O)N([C@@H](C)CO)C[C@@H]1C	i	nt	i	nt	nt
Cc1cccc(OCCCC(=O)Nc2ccccc2C(F)(F)F)c1	i	i	97	i	i
CCC(=O)Nc1ccc2c(c1)C(=O)N(C)C[C@@H](OC)[C@@H](C)CN(C(=O)c1cnccn1)[C@@H](C)CO2	i	nt	i	nt	nt
N#Cc1ccccc1OCCN1C(=O)c2ccccc2C1=O	56	i	i	nt	i
COc1ccc(NC(=O)c2cccc(OC(F)F)c2)cc1Cl	57	i	i	nt	i
COc1cccc(/C=C2\SC(N3CCC(C)CC3)=NC2=O)c1OC	i	i	i	i	i
C[C@@H]1CCCCO[C@H](CN(C)S(=O)(=O)c2ccccc2)[C@H](C)CN([C@@H](C)CO)C(=O)c2cc(NC(=O)Nc3ccc(C(F)(F)F)cc3)ccc2O1	i	nt	nt	nt	nt
O=C(NCc1ccccc1)c1csc(-c2cccnc2)n1	nt	i	nt	i	i
Cc1ccc(S(=O)(=O)N(C)C[C@H]2OCCCC[C@@H](C)Oc3ccc(N(C)C)cc3C(=O)N([C@@H](C)CO)C[C@H]2C)cc1	i	nt	i	nt	nt
C=C(C)CSc1nnc([C@@H]2CCCN2)o1	nt	i	nt	i	i
C[C@@H]1CN([C@@H](C)CO)C(=O)c2cc(NC(=O)Nc3cccc4ccccc34)ccc2O[C@@H]1CN(C)Cc1ccc(C(=O)Nc2ccccc2N)cc1	i	nt	137	nt	nt
CN(CC12CC3CC(CC(C3)C1)C2)C(=O)c1ccco1	i	i	i	i	i
Cc1noc(C)c1NC(=O)N(C)C[C@@H]1Oc2ccc(NC(=O)Nc3ccc(F)cc3)cc2CC(=O)N([C@@H](C)CO)C[C@H]1C	i	nt	i	nt	nt
O=C(Cc1ccccc1F)Nc1nc(-c2ccc(F)c(F)c2)cs1	65	83	i	i	i
Cc1cc(C(=O)COC(=O)C2=NNC(=O)CC2)c(C)n1-c1ccccc1	i	i	141	i	i
c1ccc(C2Nc3ccccc3-c3nc4ccccc4n32)cc1 (stereo not given)	45	nt	i	37	i
C[C@H]1CN([C@@H](C)CO)C(=O)c2cccc(NC(=O)Nc3ccc4c(c3)OCO4)c2O[C@@H]1CN(C)S(=O)(=O)c1cccs1	44	nt	i	nt	nt
COc1cc2ccccc2cc1C(=O)NC1CCCC1	96	i	i	i	i
O=C(Cn1cnc2c(nnn2-c2cccc(Cl)c2)c1=O)N1CCOCC1	i	i	i	56	i
SMILES	esBAF inh	MITF TRPM1 HTS	C2C12 statin	Wnt bcat act	GAA850 FXN act
CC(C)NC(=O)N(C)C[C@H]1Oc2cc(C#CC(C)(C)O)ccc2S(=O)(=O)N([C@@H](C)CO)C[C@@H]1C	i	nt	i	nt	nt
COc1ccc(-c2coc3cc(O[C@@H]4O[C@H](CO)[C@@H](O)[C@H](O)[C@H]4O)c(OC)cc3c2=O)cc1	47	i	i	i	i
C[C@@H]1CCCCO[C@H](CN(C)S(=O)(=O)c2ccc(F)cc2)[C@@H](C)CN([C@@H](C)CO)C(=O)c2cc(NC(=O)CCCN(C)C)ccc2O1	i	nt	nt	nt	nt
Cc1ccc(-c2csc(-c3c[nH]c4ccccc34)n2)c(C)c1	i	i	i	i	i
Cc1ccc(NCc2ccccc2O)cc1	49	i	i	nt	i
Cc1ccc(Cl)c(OCC(=O)Nc2ccc3c(c2)OCCO3)c1	86	131	i	nt	i
Cn1cccc1C(=O)C(=O)Nc1ccc(Cl)cc1	i	nt	93	i	i
Cc1cccc(C(=O)N2CCC(n3nnc4cc(F)ccc43)CC2)c1	i	i	134	nt	i
O=C(COc1cc(F)ccc1[N+](=O)[O-])N1N=C(c2cccs2)CC1c1ccco1 (stereo not given)	i	i	i	i	i
COc1ccc(/C=N/NS(=O)(=O)c2ccccc2)cc1OC(=O)c1ccc(C)cc1	i	i	110	nt	i
CC(=O)N1c2ccc(S(=O)(=O)NCCC(=O)NCCc3ccc(C)cc3)cc2CC1C (stereo not given)	i	i	109.1	i	i
Cc1sc2nc(CN(C(=O)c3cccs3)C3CCCC3)[nH]c(=O)c2c1C	i	i	148	i	i
COc1ccc2oc(C(=O)C3CC3)c(N)c2c1	67	i	i	i	i
COCC(=O)N1[C@@H]2Cn3c(ccc(-c4ccccc4)c3=O)[C@H]1[C@@H](C(=O)NCc1ccccn1)[C@@H]2CO	i	nt	i	nt	nt
CC(C)(C)c1ccc(C(=O)OCC(=O)Nc2sc3c(c2C#N)CCC3)cc1	nt	i	nt	i	i
COCCn1c(C)cc(C(=O)CN2C(=O)NC3(CCCCCC3)C2=O)c1C	?	i	i	?	i
O=C(NCC1CC1)c1ccc2c3n(nc2c1)-c1ccccc1CO3	i	i	i	46	i
Cn1cc(SCC(=O)N2CCOCC2)c2ccccc21	i	nt	i	i	i
CCSc1nnc2nc(C)cc(C)n12	nt	i	nt	i	i
COc1ccc(C2=Nn3c(nnc3-c3ccccc3OC)SC2)cc1OC	i	nt	i	nt	i
COc1cc(NC(=O)c2ccc3snnc3c2)cc(OC)c1	46.9	i	i	i	i
CCC(=O)N(C)C[C@H]1Oc2cc(-c3cccc(F)c3)ccc2S(=O)(=O)N([C@H](C)CO)C[C@@H]1C	i	nt	i	nt	nt
O=C(Nc1ccccc1)Nc1nnc(/C=C/c2ccccc2Cl)s1	nt	i	nt	nt	i
C[C@@H]1CN([C@@H](C)CO)C(=O)c2cccc(NC(=O)C3CCOCC3)c2O[C@H]1CN(C)C	i	nt	i	nt	nt
O=C1C2C3C=CC(C3)C2C(=O)N1c1cccc2ccccc12 (stereo not given)	i	i	i	i	i
SMILES	esBAF inh	MITF TRPM1 HTS	C2C12 statin	Wnt bcat act	GAA850 FXN act
CC1CCN(C(=O)COC(=O)c2cc(Cl)c3c(c2)OCO3)CC1	i	i	i	32	i
COc1ccc(S(=O)(=O)NCc2csc(C)n2)cc1	i	i	142	i	i
COc1cccc(-c2cnc3c(c2)C(=O)N([C@H](C)CO)C[C@@H](C)[C@H](CN(C)C(C)=O)O3)c1	i	nt	i	nt	nt
O=C(NCCO)c1ccc2c3n(nc2c1)-c1ccccc1CO3	i	i	i	37	i
NC12CC3CC(C1)CC(CO)(C3)O2	i	i	111	i	i
COc1ccc(NC(=O)c2oc3ccccc3c2NC(=O)C2CCCO2)cc1OC (stereo not given)	63.3	i	i	i	i
O=C(Nc1ccccc1)c1ccc(-c2ccc([N+](=O)[O-])cc2)o1	i	i	i	i	i
C/C(N)=C(/C#N)C(=O)CSc1nnc(-c2ccc(OC(F)F)cc2)o1	65!	i	i	i	i
O=C(Nc1ccc(CN2CCOCC2)cc1)c1ccc(Cl)cc1	44.4	i	i	i	i
Cc1ccc(-n2c(=O)cc(N3CCN(C(=O)c4ccco4)CC3)[nH]c2=O)cc1	i	i	102	i	i
COc1ccccc1NC(=O)Nc1ccc2c(c1)C(=O)N(C)C[C@H](OC)[C@H](C)CN[C@@H](C)CO2	i	nt	i	nt	nt
